The source of these data is PubChem BioAssay (NCI).

Compounds without any hit were thinned out: in the full panel of roughly 83,000, 20% have a hit.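 Plates (96-well) were seeded with cells, treated with compound at one concentration, and incubated for 48 hours before percent growth was determined.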 The source made the active and inactive calls. How the source made its calls: active means growth percent below 10; inactive means the rest.

One assay deals with SW-620 colon. The experiment in a line: NCI-60 one-dose screen, 48 h (100 = growth as untreated, 0 = no growth, -100 = all killed). Conditions: 10 µM unless noted.
In the case of `OCCNCCNC(Cc1ccc(Cl)cc1)c1ccccc1` (stereo not drawn), the growth was 107% (inactive).
Still for that read-out and setting: the value for `CC1=C(C(=O)Nc2nc(-c3ccc(Cl)cc3)cs2)[C@H](c2ccc(O)cc2)NC(=O)N1` was 102% (inactive); that for `O=C(N/N=C\c1cccc([N+](=O)[O-])c1)N/N=C/c1cccc([N+](=O)[O-])c1` was 103% (inactive); that for `CC1C(/C=N/NC(N)=S)C(C#N)(C#N)C1(C#N)C#N` (stereo not drawn) was 95.8% (inactive).
On the same count and under the same terms, the value for `CN(C)CCCNC(=O)c1cncnc1Nc1ccc(OCc2cccc(F)c2)c(Cl)c1` was -67.7% (active); that for `C=C1C(=O)O[C@H]2[C@H]1CC/C(COC(=O)/C=C\C(=O)NCc1ccc(Cn3c(=O)sn(CCCl)c3=O)cc1)=C\CC[C@@]1(C)O[C@@H]21` was 31.2% (inactive); that for `CC1(C)OB(O)c2cc(-c3nc4ccc5[nH]ncc5c4c4c3CCCC4)ccc21` was 59.4% (inactive).
Same read-out and setting: the value for `N=C(N)c1ccc(-c2ccc(-c3ccccc3)s2)cc1` was -46.2% (active).
Turning to `COc1ccc(CCN(CC(=O)N(CC(N)=O)C2CCC[C@@H]2OCc2ccccc2)C(=O)CN(C(=O)CN(CCc2ccc(Cl)cc2)C(=O)CN(C(=O)CN(C)Cc2ccccc2F)[C@H](C)C2CCCCC2)[C@H](C)C2CCCCC2)cc1OC` (stereo partly drawn), the growth was 53.2% (inactive).
The same measure, in the same setting: then `Cc1nnc(-c2ccc3c(c2)nc(/C=C/c2ccccc2)n3C2CCCCC2)o1`, with 111% (inactive); and `Nn1c(=O)c(=O)[nH]c2c(cnn2-c2ccccc2)c1=O`, with 110% (inactive); and `O=C(O)[C@@H](Cc1ccc2ccccc2c1)NC(=O)n1c2ccccc2c2ccccc21`, with 27.3% (inactive).
Same read-out and setting: then `C=CCC(CCCC)(C(=O)OCC)C(=O)OCC`, with 114% (inactive).
On the same count and under the same terms, then `C#COc1cccc(Nc2ncnc3cc(NC(=O)[C@@H](C)Cl)ccc23)c1`, with 20.4% [6.25 µM] (inactive); and `CC(C)CCN(CCC(C)C)CC(O)c1cc2c(c3ccccc13)CCCC2` (stereo not drawn), with 59% (inactive).
`O=C(CSc1nnc(-c2cc(-c3ccccc3)nc3ccccc23)n1-c1ccccc1)Nc1ccc(C(=O)/C=C/c2ccc(Cl)cc2)cc1`: the growth is 93.3% (inactive).
For the molecule `CCCCNC(=O)Oc1ccc(/C(=C(/C)Cc2ccc(OC)cc2)c2ccc(OCCN3CCCCCC3)cc2)cc1`, the growth was 85.9% (inactive).
Same read-out and setting: then `O=C1C(Nc2ccccn2)=C(I)C(=O)c2ncccc21`, with -64.6% (active); and `Cn1cc(-c2csc(-c3c[nH]c4ccc(F)cc34)n2)c2ccnc(Cl)c21`, with 41.5% (inactive).
Turning to `CC(C)(C)c1cc(Cl)c(O)c(CNCCO)c1`, the growth is 86.4% (inactive).
With `Oc1c(CN2CCCC2)cc(CSCc2ccccc2)c2cccnc12`, the growth is 13.6% (inactive).
Still for that read-out and setting: the value for `O=C(CCSc1nnc2n(Cc3ccccc3)c(=O)c3c4c(sc3n12)CCCC4)N1CCN(c2ccccc2)CC1` was 101% (inactive); that for `O=c1c2c3c(sc2n2c(-c4cc(-c5ccccc5)no4)nnc2n1Cc1ccccc1)CCCC3` was 106% (inactive); that for `CCOC(=O)C1=C(C)/C(=C\c2[nH]c(C)c(C(=O)OCC)c2C)N=C1C` was 2.24% (active).
On the same count and under the same terms, then `NS(=O)(=O)c1ccc(C(=O)NN2C(=O)c3c(Br)c(Br)c(Br)c(Br)c3C2=O)cc1`, with 101% (inactive); and `CCN(CC)CCN1C(=O)c2c(c(C)c3c(oc4ccc(OC)cc43)c2C)C1=O`, with 92.2% (inactive).
Consider `COc1cc(Cl)c(C)cc1NC(=O)c1cc2ccccc2cc1O`, for which the growth is 21.2% (inactive).
Still for that read-out and setting: the value for `COc1cc(NC(=O)c2cncnc2Nc2ccc3c(ccn3Cc3ccccn3)c2)cc(OC)c1` was 23.6% (inactive); that for `CCCCNc1nnc2n(Cc3ccccc3)c(=O)c3c4c(sc3n12)CCCC4` was 23.3% (inactive); that for `C=CCOC(=O)C1=C(C)N(CC)C(=O)NC1c1c(Cl)n(C)c2ccccc12` (stereo not drawn) was 101% (inactive).
As to `CNC1=CC(=O)c2c(C(=O)OC)c(C)[n+]([O-])c(C)c2C1=O`, the growth was 42.5% (inactive).
The same measure, in the same setting: then `O=C(/C=C/c1ccc(Oc2ccc(Br)cc2)cc1)c1ccc(Br)cc1`, with 93.7% (inactive); and `CC(=O)/C(=C/c1ccc([N+](=O)[O-])cc1)C(=O)c1ccccc1`, with 65.4% (inactive).
As to `COc1ccc2[nH]cc(-c3nc(-c4c[nH]c5c(Cl)nccc45)cs3)c2c1`, the growth was 1.95% (active).
The same measure, in the same setting: then `C=C1C(=O)O[C@H]2[C@H]1CC/C(COC(=O)/C=C\C(=O)NCc1ccc(Cn3c(=O)sn(CCCCC)c3=O)cc1)=C\CC[C@@]1(C)O[C@@H]21`, with 19.2% (inactive); and `O=P(O)(O)OCC1OC(n2cnc3c(NCc4ccco4)ncnc32)C(O)C1O` (stereo not drawn), with 14.8% (inactive).
Still for that read-out and setting: the value for `Cc1ccc(S(=O)(=O)c2nc(-c3ccccc3)oc2Sc2nc3ccccc3s2)cc1` was 54.7% (inactive); that for `CCCn1cnc2c(c1=N)C(c1ccc(F)cc1)c1sc3c(F)cccc3c1O2` (stereo not drawn) was 25.1% (inactive).
Still for that read-out and setting: the value for `CN1C(=O)/C(=C2\SC(=Nc3ccccc3)N(Nc3ccccc3)C2=O)c2ccccc21` was 98.3% (inactive).

The test system of the next assay is MCF7 breast. The description is as above. Conditions: 10 µM unless noted.
As for `OCCNCCNC(Cc1ccc(Cl)cc1)c1ccccc1` (stereo not drawn), the growth is 85.1% (inactive).
For the molecule `CC1=C(C(=O)Nc2nc(-c3ccc(Cl)cc3)cs2)[C@H](c2ccc(O)cc2)NC(=O)N1`, the growth is 101% (inactive).
Still for that read-out and setting: then `O=C(N/N=C\c1cccc([N+](=O)[O-])c1)N/N=C/c1cccc([N+](=O)[O-])c1`, with 66.5% (inactive); and `CC1C(/C=N/NC(N)=S)C(C#N)(C#N)C1(C#N)C#N` (stereo not drawn), with 97.1% (inactive).
On the same count and under the same terms, then `CN(C)CCCNC(=O)c1cncnc1Nc1ccc(OCc2cccc(F)c2)c(Cl)c1`, with -44% (active).
The same measure, in the same setting: then `C=C1C(=O)O[C@H]2[C@H]1CC/C(COC(=O)/C=C\C(=O)NCc1ccc(Cn3c(=O)sn(CCCl)c3=O)cc1)=C\CC[C@@]1(C)O[C@@H]21`, with 61.8% (inactive); and `CC1(C)OB(O)c2cc(-c3nc4ccc5[nH]ncc5c4c4c3CCCC4)ccc21`, with 44.1% (inactive); and `N=C(N)c1ccc(-c2ccc(-c3ccccc3)s2)cc1`, with 13.8% (inactive).
`COc1ccc(CCN(CC(=O)N(CC(N)=O)C2CCC[C@@H]2OCc2ccccc2)C(=O)CN(C(=O)CN(CCc2ccc(Cl)cc2)C(=O)CN(C(=O)CN(C)Cc2ccccc2F)[C@H](C)C2CCCCC2)[C@H](C)C2CCCCC2)cc1OC` (stereo partly drawn): the growth was 14.1% (inactive).
In the case of `Cc1nnc(-c2ccc3c(c2)nc(/C=C/c2ccccc2)n3C2CCCCC2)o1`, the growth is 77.1% (inactive).
Turning to `Nn1c(=O)c(=O)[nH]c2c(cnn2-c2ccccc2)c1=O`, the growth was 99.4% (inactive).
`O=C(O)[C@@H](Cc1ccc2ccccc2c1)NC(=O)n1c2ccccc2c2ccccc21`: the growth was 17.1% (inactive).
Still for that read-out and setting: then `C=CCC(CCCC)(C(=O)OCC)C(=O)OCC`, with 93% (inactive); and `C#COc1cccc(Nc2ncnc3cc(NC(=O)[C@@H](C)Cl)ccc23)c1`, with 11.6% [6.25 µM] (inactive).
On the same count and under the same terms, the value for `CC(C)CCN(CCC(C)C)CC(O)c1cc2c(c3ccccc13)CCCC2` (stereo not drawn) was 78.5% (inactive); that for `O=C(CSc1nnc(-c2cc(-c3ccccc3)nc3ccccc23)n1-c1ccccc1)Nc1ccc(C(=O)/C=C/c2ccc(Cl)cc2)cc1` was 78.5% (inactive); that for `CCCCNC(=O)Oc1ccc(/C(=C(/C)Cc2ccc(OC)cc2)c2ccc(OCCN3CCCCCC3)cc2)cc1` was 27.3% (inactive).
Regarding `O=C1C(Nc2ccccn2)=C(I)C(=O)c2ncccc21`, the growth was -58.7% (active).
On the same count and under the same terms, then `Cn1cc(-c2csc(-c3c[nH]c4ccc(F)cc34)n2)c2ccnc(Cl)c21`, with 59.5% (inactive); and `CC(C)(C)c1cc(Cl)c(O)c(CNCCO)c1`, with 96.3% (inactive); and `Oc1c(CN2CCCC2)cc(CSCc2ccccc2)c2cccnc12`, with 8.46% (active).
In the case of `O=C(CCSc1nnc2n(Cc3ccccc3)c(=O)c3c4c(sc3n12)CCCC4)N1CCN(c2ccccc2)CC1`, the growth is 98.4% (inactive).
Same read-out and setting: the value for `O=c1c2c3c(sc2n2c(-c4cc(-c5ccccc5)no4)nnc2n1Cc1ccccc1)CCCC3` was 97.1% (inactive); that for `CCOC(=O)C1=C(C)/C(=C\c2[nH]c(C)c(C(=O)OCC)c2C)N=C1C` was 88.2% (inactive); that for `NS(=O)(=O)c1ccc(C(=O)NN2C(=O)c3c(Br)c(Br)c(Br)c(Br)c3C2=O)cc1` was 81.4% (inactive).
On the same count and under the same terms, then `CCN(CC)CCN1C(=O)c2c(c(C)c3c(oc4ccc(OC)cc43)c2C)C1=O`, with 94.8% (inactive); and `COc1cc(Cl)c(C)cc1NC(=O)c1cc2ccccc2cc1O`, with 17.2% (inactive).
In the case of `COc1cc(NC(=O)c2cncnc2Nc2ccc3c(ccn3Cc3ccccn3)c2)cc(OC)c1`, the growth is 31.2% (inactive).
On the same count and under the same terms, the value for `CCCCNc1nnc2n(Cc3ccccc3)c(=O)c3c4c(sc3n12)CCCC4` was 43.4% (inactive); that for `C=CCOC(=O)C1=C(C)N(CC)C(=O)NC1c1c(Cl)n(C)c2ccccc12` (stereo not drawn) was 98.7% (inactive); that for `CNC1=CC(=O)c2c(C(=O)OC)c(C)[n+]([O-])c(C)c2C1=O` was 57% (inactive).
The same measure, in the same setting: the value for `O=C(/C=C/c1ccc(Oc2ccc(Br)cc2)cc1)c1ccc(Br)cc1` was 73% (inactive).
On the same count and under the same terms, then `CC(=O)/C(=C/c1ccc([N+](=O)[O-])cc1)C(=O)c1ccccc1`, with 29.2% (inactive); and `COc1ccc2[nH]cc(-c3nc(-c4c[nH]c5c(Cl)nccc45)cs3)c2c1`, with 54.7% (inactive); and `C=C1C(=O)O[C@H]2[C@H]1CC/C(COC(=O)/C=C\C(=O)NCc1ccc(Cn3c(=O)sn(CCCCC)c3=O)cc1)=C\CC[C@@]1(C)O[C@@H]21`, with 36.6% (inactive).
Regarding `O=P(O)(O)OCC1OC(n2cnc3c(NCc4ccco4)ncnc32)C(O)C1O` (stereo not drawn), the growth is 0.586% (active).
Same read-out and setting: then `Cc1ccc(S(=O)(=O)c2nc(-c3ccccc3)oc2Sc2nc3ccccc3s2)cc1`, with 58% (inactive); and `CCCn1cnc2c(c1=N)C(c1ccc(F)cc1)c1sc3c(F)cccc3c1O2` (stereo not drawn), with 15.1% (inactive).
On the same count and under the same terms, then `CN1C(=O)/C(=C2\SC(=Nc3ccccc3)N(Nc3ccccc3)C2=O)c2ccccc21`, with 86.2% (inactive).
